Inconclusive results are not listed. The source made the active and inactive calls. How the source made its calls, unless noted: active means hit-call score of the fitted dose curve at least 0.9, where 1 is the maximum; inactive means score below 0.9. Peptide text beside a SMILES is read from it.
Columns and labels:
[1] = target: Glucocorticoid receptor (Homo sapiens) (UniProt P04150); experiment: ATG_GR_TRANS: Attagene TRANS-FACTORIAL HepG2 Assay for human Glucocorticoid Receptor (GR) (AID 2282978; active means hit-call score of the fitted dose curve at least 0.9, where 1 is the maximum;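 further: activators score as hits since higher reporter transcript over DMSO is fitted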); conditions: HepG2 Attagene TRANS GR reporter, mRNA transcription
Outline: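 HepG2 cells transiently transfected with multiplexed reporter units in which chimeric NR-GAL4 proteins drive GAL4-UAS reporters; 24 h compound exposure. Reporter mRNA measured by RT-PCR, 6-FAM labelling, HpaI digestion and capillary electrophoresis; gain-of-signal fitted versus DMSO.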

[2] = target: Oxysterols receptor LXR-alpha (Homo sapiens) (UniProt Q13133); experiment: ATG_LXRa_TRANS: Attagene TRANS-FACTORIAL HepG2 Assay for human Liver X Receptor alpha (LXRa) (AID 2282980; active means hit-call score of the fitted dose curve at least 0.9, where 1 is the maximum); conditions: HepG2 Attagene TRANS reporter, LXRa transactivation
Outline: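 Transient HepG2 transfectants, 24 h dosing, RT-PCR/CE mRNA reporter quantitation; gain-of-signal vs DMSO.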

[3] = target: Oxysterols receptor LXR-beta (Homo sapiens) (UniProt P55055); experiment: ATG_LXRb_TRANS: Attagene TRANS-FACTORIAL HepG2 Assay for human Liver X Receptor beta (LXRb) (AID 2282981; active means hit-call score of the fitted dose curve at least 0.9, where 1 is the maximum); conditions: HepG2 Attagene TRANS GAL4-LXRb reporter, mRNA
Outline: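 After 24 h chemical treatment of transfected HepG2 cells carrying exogenous NR-Gal4 chimeras, reporter mRNA was quantified by fluorescent RT-PCR and capillary electrophoresis; activity taken as increase over DMSO controls.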

[4] = target: Hepatocyte nuclear factor 4-alpha (Homo sapiens) (UniProt P41235); experiment: ATG_HNF4a_TRANS: Attagene TRANS-FACTORIAL HepG2 Assay for human Hepatocyte Nuclear Factor 4 alpha (HNF4a) (AID 2282982; active means hit-call score of the fitted dose curve at least 0.9, where 1 is the maximum); conditions: HepG2 HNF4a transactivation reporter, mRNA readout
Outline: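 Activity of an exogenous HNF4a–Gal4 fusion scored as induced GAL4-UAS reporter transcripts after 24 h chemical exposure of transfected human HepG2 cells. Read-out via RT-PCR with 6-FAM labelling and capillary electrophoresis; rise over DMSO baseline.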

[5] = ATG_M_06_TRANS: Attagene TRANS-FACTORIAL HepG2 Assay for M06 Transcription Factor (Internal Marker) (AID 2282983; active means hit-call score of the fitted dose curve at least 0.9, where 1 is the maximum;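 further: reporter transcript level by RT-PCR then capillary electrophoresis fluorescence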); conditions: HepG2 Attagene TRANS M06 internal marker reporter
Outline: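 Human liver HepG2 cells bearing transiently transfected chimeric NR-GAL4 reporter units were treated with chemicals for 24 h. Total RNA was reverse-transcribed, reporter sequences amplified and labelled, then quantified by capillary electrophoresis. Activity was fitted upward relative to DMSO.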

[6] = ATG_M_32_TRANS: Attagene TRANS-FACTORIAL HepG2 Assay for M32 Transcription Factor (Internal Marker) (AID 2282984; active means hit-call score of the fitted dose curve at least 0.9, where 1 is the maximum;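 further: transcript level of a background control reporter unit measured by RT-PCR and capillary electrophoresis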); conditions: HepG2 Attagene TRANS M32 internal marker reporter
Outline: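 Internal background reporter in transfected HepG2: after 24 h chemical exposure, RNA reverse-transcribed, reporter cDNA amplified, fluorescently labelled and HpaI-cut, then sized by capillary electrophoresis. Gain of signal fitted against DMSO control.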

[7] = target: Transcriptional activator Myb (Homo sapiens) (UniProt P10242); experiment: ATG_Myb_CIS: Attagene CIS-FACTORIAL HepG2 Assay for human Myeloblastosis (Myb) Proto-Oncogene Transcription Factor (AID 2282986); conditions: HepG2 Attagene CIS-FACTORIAL Myb reporter transcription; actives raise or lower the signal
Outline: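 HepG2 cells were transiently transfected with cis-regulated multiple reporter transcription units reflecting endogenous Myb activity, then exposed to compound for 24 hours. Reporter mRNA was measured by RT-PCR with capillary electrophoresis; bidirectional fitting versus DMSO baseline.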

[8] = target: Nuclear respiratory factor 1 (Homo sapiens) (UniProt Q16656); experiment: ATG_NRF1_CIS: Attagene CIS-FACTORIAL HepG2 Assay for human Nuclear Respiratory Factor 1 (NRF1) Orphan Gene (AID 2282987); conditions: HepG2 NRF1 cis-element reporter, Attagene multiplex; actives raise or lower the signal
Outline: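 HepG2 cells transiently transfected with multiple reporter transcription units under cis-regulatory promoter control, so endogenous transcription-factor activity is read. After 24 h compound exposure, reporter mRNA quantified by RT-PCR, fluorescent labelling, HpaI digestion and capillary electrophoresis; bidirectional fitting versus DMSO.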

[9] = ATG_NFI_CIS: Attagene CIS-FACTORIAL HepG2 Assay for human Nuclear Factor I (NFI) (AID 2282989); conditions: HepG2 cis-regulatory reporter, NFI response element transcription; actives raise or lower the signal
Outline: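 HepG2 cells transiently transfected with cis-element-driven multiplexed reporter transcription units, dosed for 24 h. Reporter mRNA quantified by RT-PCR, fluorescent labelling, HpaI digestion and capillary electrophoresis; bidirectional fit versus DMSO baseline.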

[10] = target: Myc proto-oncogene protein (Homo sapiens) (UniProt P01106); experiment: ATG_Myc_CIS: Attagene CIS-FACTORIAL HepG2 Assay for human Myelocytomatosis (Myc) Proto-Oncogene Transcription Factor (AID 2282990); conditions: HepG2, Attagene cis-reporter transcription factor activity; actives raise or lower the signal
Outline: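 Cells of the HepG2 human liver line bear multiple cis-driven reporter transcription units. Reporter mRNA after 24 h exposure is reverse-transcribed, amplified, labelled and resolved by capillary electrophoresis, with gain- or loss-of-signal fitting relative to DMSO.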

[11] = ATG_NRF2_ARE_CIS: Attagene CIS-FACTORIAL HepG2 Assay for human Nuclear Factor Erythroid 2 Related Factor 2 (NFR2) response to Antioxidant Response Elements (ARE) (AID 2282992); conditions: HepG2 Attagene ARE/NRF2 reporter, transcription factor activity; actives raise or lower the signal;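 on AC50: reporter mRNA level measured by RT-PCR and capillary electrophoresis fluorescence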
Outline: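 Fluorescence intensity of reporter-specific cDNA fragments, separated by capillary electrophoresis, reflects mRNA induction in transfected HepG2 cells at 24 h. Activity is fitted bidirectionally, DMSO serving as baseline.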

[12] = ATG_Oct_MLP_CIS: Attagene CIS-FACTORIAL HepG2 Assay for human Octamer-Binding Transcription Factor (Oct) (AID 2282993); conditions: HepG2 Attagene cis-factorial Oct reporter, mRNA; actives raise or lower the signal
Outline: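 HepG2 cells transiently transfected with cis-promoter-driven multiplexed reporter transcription units, dosed for 24 h. Reporter mRNA quantified by RT-PCR, fluorescent labelling, HpaI digestion and capillary electrophoresis; bidirectional fits versus DMSO baseline.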

[13] = target: Cellular tumor antigen p53 (Homo sapiens) (UniProt P04637); experiment: ATG_p53_CIS: Attagene CIS-FACTORIAL HepG2 Assay for human p53 Transcription Factor (AID 2282994); conditions: HepG2 p53 cis-element reporter, Attagene mRNA; actives raise or lower the signal
Outline: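 Transiently transfected HepG2 (multiple cis reporter transcription units); exposure 24 h; reporter RNA via RT-PCR, 6-FAM extension, 2 h HpaI digest at 37 C, CE detection; DMSO baseline.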

[14] = target: Bile acid receptor (Homo sapiens) (UniProt Q96RI1); experiment: ATG_FXR_TRANS: Attagene TRANS-FACTORIAL HepG2 Assay for Farnesoid X Receptor (FXR) (AID 2282979; active means hit-call score of the fitted dose curve at least 0.9, where 1 is the maximum;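 further: hits raise reporter mRNA above DMSO so AC50 marks FXR activation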); conditions: HepG2 Attagene TRANS FXR-GAL4 reporter transcription
Outline: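 Chimeric FXR-GAL4 activity in transiently transfected human HepG2 liver cells is scored as induction of reporter mRNA after 24 h of dosing. Detection uses RT-PCR with fluorescent labelling and capillary electrophoresis, with DMSO serving as baseline.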

[15] = ATG_NF_kB_CIS: Attagene CIS-FACTORIAL HepG2 Assay for human Nuclear Factor Kappa B (NF-kB) (AID 2282991); conditions: HepG2 Attagene cis-factorial NF-kB reporter mRNA; actives raise or lower the signal
Outline: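 HepG2 cells transiently transfected with multiplexed cis-element reporter units measuring endogenous transcription factor activity; reporter mRNA read 24 h after dosing by RT-PCR, fluorescent labelling, HpaI digestion and capillary electrophoresis. Bidirectional fit against DMSO baseline.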

[16] = target: Nuclear receptor subfamily 4 group A member 2 (Homo sapiens) (UniProt P43354); experiment: ATG_NURR1_TRANS: Attagene TRANS-FACTORIAL HepG2 Assay for human Nuclear Receptor Related Protein 1 (NURR1) (AID 2282985; active means hit-call score of the fitted dose curve at least 0.9, where 1 is the maximum); conditions: HepG2 Attagene TRANS reporter, mRNA readout
Outline: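 Reporter transcript induction, measured by RT-PCR with fluorescent labelling, HpaI digestion and capillary electrophoresis, after 24 hr dosing of human HepG2 cells transiently expressing an exogenous NR-Gal4 fusion with GAL4-UAS-driven reporters; DMSO as baseline.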

Measured: AC50

Sequence of Nuclear receptor subfamily 4 group A member 2 (Homo sapiens) (P43354 whole entry, looked up, the tested form may be a part): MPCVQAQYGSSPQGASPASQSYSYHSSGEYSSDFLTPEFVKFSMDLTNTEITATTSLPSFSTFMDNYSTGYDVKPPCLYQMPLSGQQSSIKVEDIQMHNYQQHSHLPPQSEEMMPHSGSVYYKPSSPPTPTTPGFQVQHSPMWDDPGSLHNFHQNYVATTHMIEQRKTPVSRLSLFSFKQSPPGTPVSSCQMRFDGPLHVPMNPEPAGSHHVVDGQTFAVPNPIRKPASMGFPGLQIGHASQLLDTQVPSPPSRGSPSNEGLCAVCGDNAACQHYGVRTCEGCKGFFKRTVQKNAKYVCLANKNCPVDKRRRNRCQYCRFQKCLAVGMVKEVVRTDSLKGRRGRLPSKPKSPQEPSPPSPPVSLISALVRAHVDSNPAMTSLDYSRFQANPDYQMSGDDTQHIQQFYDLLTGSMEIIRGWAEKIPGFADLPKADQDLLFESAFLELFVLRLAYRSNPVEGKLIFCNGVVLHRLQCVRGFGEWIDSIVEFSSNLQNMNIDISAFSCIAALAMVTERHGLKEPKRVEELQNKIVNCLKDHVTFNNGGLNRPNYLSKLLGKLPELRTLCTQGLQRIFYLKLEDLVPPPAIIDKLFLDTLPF
Sequence of Hepatocyte nuclear factor 4-alpha (Homo sapiens) (P41235 whole entry, looked up, the tested form may be a part): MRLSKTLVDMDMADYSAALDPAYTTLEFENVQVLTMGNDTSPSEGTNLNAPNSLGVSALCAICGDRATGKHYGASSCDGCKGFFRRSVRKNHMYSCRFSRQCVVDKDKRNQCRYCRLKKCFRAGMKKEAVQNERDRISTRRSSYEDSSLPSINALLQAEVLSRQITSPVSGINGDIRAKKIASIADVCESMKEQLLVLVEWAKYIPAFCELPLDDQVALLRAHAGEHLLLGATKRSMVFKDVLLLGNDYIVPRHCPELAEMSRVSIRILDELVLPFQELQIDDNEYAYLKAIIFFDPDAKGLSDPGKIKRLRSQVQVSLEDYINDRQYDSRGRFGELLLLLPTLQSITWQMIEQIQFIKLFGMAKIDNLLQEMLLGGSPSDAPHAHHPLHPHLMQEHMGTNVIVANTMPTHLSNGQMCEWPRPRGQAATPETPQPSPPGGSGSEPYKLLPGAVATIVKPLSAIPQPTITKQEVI
Sequence of Cellular tumor antigen p53 (Homo sapiens) (P04637 whole entry, looked up): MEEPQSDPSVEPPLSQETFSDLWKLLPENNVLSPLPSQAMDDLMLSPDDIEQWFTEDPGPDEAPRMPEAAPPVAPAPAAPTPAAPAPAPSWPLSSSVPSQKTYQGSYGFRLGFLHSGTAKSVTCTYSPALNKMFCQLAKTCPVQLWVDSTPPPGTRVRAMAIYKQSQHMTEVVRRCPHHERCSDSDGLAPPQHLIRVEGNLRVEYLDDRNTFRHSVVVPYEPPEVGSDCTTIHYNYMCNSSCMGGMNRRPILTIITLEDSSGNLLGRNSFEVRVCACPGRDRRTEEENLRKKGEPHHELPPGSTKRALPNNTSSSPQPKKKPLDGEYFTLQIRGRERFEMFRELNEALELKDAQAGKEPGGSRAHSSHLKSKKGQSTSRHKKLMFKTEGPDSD
Sequence of Transcriptional activator Myb (Homo sapiens) (P10242 whole entry, looked up): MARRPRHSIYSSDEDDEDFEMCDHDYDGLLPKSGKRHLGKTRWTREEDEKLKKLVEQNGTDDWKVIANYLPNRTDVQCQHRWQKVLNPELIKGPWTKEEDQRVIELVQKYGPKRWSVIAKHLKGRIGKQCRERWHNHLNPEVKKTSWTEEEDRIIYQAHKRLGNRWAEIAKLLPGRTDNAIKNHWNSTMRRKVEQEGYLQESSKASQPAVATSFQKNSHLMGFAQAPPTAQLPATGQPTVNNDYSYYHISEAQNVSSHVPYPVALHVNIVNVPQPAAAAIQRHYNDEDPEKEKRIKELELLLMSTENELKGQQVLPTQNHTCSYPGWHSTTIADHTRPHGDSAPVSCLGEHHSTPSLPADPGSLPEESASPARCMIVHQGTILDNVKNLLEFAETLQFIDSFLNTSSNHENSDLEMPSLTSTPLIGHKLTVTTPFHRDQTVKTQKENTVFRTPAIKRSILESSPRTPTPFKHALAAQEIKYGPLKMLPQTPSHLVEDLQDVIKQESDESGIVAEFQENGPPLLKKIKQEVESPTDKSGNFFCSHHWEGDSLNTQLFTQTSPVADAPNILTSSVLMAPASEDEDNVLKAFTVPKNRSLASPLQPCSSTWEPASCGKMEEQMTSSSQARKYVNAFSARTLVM
Sequence of Nuclear respiratory factor 1 (Homo sapiens) (Q16656 whole entry, looked up): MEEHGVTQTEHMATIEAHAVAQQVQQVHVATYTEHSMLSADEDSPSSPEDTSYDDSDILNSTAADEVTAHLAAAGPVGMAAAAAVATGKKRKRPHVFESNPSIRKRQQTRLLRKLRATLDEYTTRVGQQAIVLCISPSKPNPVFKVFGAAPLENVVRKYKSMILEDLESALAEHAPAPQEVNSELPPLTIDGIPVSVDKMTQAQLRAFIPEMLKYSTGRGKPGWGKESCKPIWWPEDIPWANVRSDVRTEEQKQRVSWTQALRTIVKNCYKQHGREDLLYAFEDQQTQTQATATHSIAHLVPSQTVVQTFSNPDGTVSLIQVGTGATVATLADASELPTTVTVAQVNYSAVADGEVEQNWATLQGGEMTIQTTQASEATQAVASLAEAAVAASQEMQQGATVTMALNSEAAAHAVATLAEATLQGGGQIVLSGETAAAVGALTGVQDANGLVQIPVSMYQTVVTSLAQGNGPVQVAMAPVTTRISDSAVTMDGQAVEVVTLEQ
Sequence of Oxysterols receptor LXR-beta (Homo sapiens) (P55055 whole entry, looked up, the tested form may be a part): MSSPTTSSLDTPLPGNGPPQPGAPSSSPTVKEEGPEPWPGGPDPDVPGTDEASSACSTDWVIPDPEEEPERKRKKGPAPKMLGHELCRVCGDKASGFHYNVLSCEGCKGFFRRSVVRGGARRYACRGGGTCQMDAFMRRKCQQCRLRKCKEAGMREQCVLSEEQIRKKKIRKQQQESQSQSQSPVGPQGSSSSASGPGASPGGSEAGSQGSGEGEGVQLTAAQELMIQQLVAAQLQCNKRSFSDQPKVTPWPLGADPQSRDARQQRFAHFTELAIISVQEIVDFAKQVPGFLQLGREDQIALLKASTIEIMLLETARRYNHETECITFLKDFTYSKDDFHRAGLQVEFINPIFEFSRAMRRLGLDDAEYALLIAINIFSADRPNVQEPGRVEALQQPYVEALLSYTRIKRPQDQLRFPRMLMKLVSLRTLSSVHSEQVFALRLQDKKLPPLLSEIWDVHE
Sequence of Bile acid receptor (Homo sapiens) (Q96RI1 whole entry, looked up, the tested form may be a part): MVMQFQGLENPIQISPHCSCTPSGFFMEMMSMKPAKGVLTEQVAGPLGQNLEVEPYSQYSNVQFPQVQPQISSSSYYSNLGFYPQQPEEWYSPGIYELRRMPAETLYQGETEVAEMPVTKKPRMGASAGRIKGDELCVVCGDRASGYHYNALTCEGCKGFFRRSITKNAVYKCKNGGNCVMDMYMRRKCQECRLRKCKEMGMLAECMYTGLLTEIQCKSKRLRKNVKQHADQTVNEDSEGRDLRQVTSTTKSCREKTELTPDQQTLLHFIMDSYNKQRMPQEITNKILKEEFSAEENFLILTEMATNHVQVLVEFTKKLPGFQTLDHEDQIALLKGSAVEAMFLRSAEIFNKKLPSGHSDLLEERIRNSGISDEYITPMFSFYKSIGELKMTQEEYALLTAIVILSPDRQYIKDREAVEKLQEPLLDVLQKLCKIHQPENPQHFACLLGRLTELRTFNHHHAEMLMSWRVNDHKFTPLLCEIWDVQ
Sequence of Glucocorticoid receptor (Homo sapiens) (P04150 whole entry, looked up, the tested form may be a part): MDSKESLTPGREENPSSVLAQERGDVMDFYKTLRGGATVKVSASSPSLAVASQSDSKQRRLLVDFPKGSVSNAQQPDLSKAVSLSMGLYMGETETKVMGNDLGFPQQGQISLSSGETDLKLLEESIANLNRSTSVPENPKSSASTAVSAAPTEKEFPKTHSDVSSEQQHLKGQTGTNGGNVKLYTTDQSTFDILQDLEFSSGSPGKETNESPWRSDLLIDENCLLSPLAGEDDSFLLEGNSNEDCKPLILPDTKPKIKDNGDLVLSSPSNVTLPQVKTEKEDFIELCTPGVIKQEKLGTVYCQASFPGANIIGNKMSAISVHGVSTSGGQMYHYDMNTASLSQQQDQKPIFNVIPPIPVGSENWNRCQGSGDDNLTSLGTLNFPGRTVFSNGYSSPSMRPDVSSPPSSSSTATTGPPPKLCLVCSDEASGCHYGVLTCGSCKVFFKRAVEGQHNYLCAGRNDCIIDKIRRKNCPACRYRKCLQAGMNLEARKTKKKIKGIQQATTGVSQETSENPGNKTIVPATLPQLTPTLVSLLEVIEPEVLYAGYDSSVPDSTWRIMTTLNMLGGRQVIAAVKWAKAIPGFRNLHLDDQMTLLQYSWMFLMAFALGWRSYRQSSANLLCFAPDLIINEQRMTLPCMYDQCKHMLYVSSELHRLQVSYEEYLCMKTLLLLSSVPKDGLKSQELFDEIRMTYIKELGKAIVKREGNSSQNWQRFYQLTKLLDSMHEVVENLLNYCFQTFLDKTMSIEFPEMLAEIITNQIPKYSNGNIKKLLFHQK
Sequence of Oxysterols receptor LXR-alpha (Homo sapiens) (Q13133 whole entry, looked up): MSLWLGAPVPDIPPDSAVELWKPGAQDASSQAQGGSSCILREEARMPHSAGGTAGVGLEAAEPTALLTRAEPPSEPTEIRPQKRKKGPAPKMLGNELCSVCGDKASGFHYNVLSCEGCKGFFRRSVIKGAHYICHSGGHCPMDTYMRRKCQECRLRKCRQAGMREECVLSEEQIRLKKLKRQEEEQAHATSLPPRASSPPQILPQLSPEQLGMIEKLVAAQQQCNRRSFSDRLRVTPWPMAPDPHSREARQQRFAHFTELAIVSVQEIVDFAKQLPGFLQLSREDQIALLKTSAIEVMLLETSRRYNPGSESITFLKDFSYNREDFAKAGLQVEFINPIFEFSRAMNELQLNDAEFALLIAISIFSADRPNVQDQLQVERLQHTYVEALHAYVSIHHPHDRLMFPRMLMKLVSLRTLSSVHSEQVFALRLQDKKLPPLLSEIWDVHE

COc1ccc(-c2coc3cc(O)cc(O)c3c2=O)cc1
active: [8] 25.9 µM | [11] 27.2 µM | [12] 39 µM | [13] 159 µM
not listed: [14] | [15] | [16]
inactive: all other assays above

Nc1ncnc2nc[nH]c12
not listed: [2] | [3] | [5] | [6] | [15] | [16]
inactive: all other assays above

CC(=O)C(C)C
not listed: [5] | [6] | [9] | [14] | [15] | [16]
inactive: all other assays above

OCCCc1ccccc1
not listed: [14] | [16]
inactive: all other assays above

C=C1C[C@H]2[C@@H]3C=C(C)C4=CC(=O)CC[C@]4(C)[C@H]3CC[C@]2(C)[C@@]1(OC(C)=O)C(C)=O
active: [1] 0.0106 µM | [2] 16.6 µM | [8] 88.1 µM | [15] 63 µM | [11] 42.1 µM
not listed: [4] | [6] | [9] | [14]
inactive: all other assays above

O=C(O)c1ccc2c(c1)C(=O)OC2=O
not listed: [3] | [4] | [9] | [14]
inactive: all other assays above

CCCCC(C=O)CC (configuration not stated)
not listed: [2] | [3] | [5] | [10] | [13]
inactive: all other assays above

COC(=O)[C@H](Cc1ccccc1)NC(=O)[C@@H](N)CC(=O)O (H-Asp-Phe-OMe)
not listed: [4] | [6] | [10] | [14] | [16]
inactive: all other assays above

CC=CC(=O)OCC(C)C
not listed: [2] | [3] | [6] | [10] | [16]
inactive: all other assays above

C=C[C@@]1(C)CC(=O)[C@]2(O)[C@@]3(C)[C@@H](O)CCC(C)(C)[C@@H]3[C@H](O)[C@H](OC(C)=O)[C@@]2(C)O1
active: [1] 42.5 µM | [3] 0.973 µM | [11] 2.95 µM | [13] 0.983 µM
not listed: [6] | [14] | [15]
inactive: all other assays above
